Screening results: PubChem BioAssay, several laboratories
IDE act – activators of human insulin-degrading enzyme in cells; P14735; HEK cells, FAbeta-B cleavage, fluorescence polarization; 0% vehicle, 100% cell-free pure enzyme wells; activation, % at 5.96 µM; actives 0.073% (n = 340,000); AID 493087;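 active means activation above the mean of all tested compounds plus 3 SD, set per screening campaign, cut at about 17% in these data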
IDE inh – inhibitors of human insulin-degrading enzyme in cells; inhibition, % at 5.59 µM; P14735; actives 0.41% (n = 320,000); HEK cells, FAbetaB cleavage, fluorescence polarization;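 active means percent inhibition above the average of all tested compounds plus 3 SD, set per screening campaign, cut at about 16% in these data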;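 further: IDE supplied by intact live HEK cells; FP after avidin binding of uncleaved biotin substrate so inhibition keeps polarization high; 0% = DMSO wells and 100% = 60 µM reference IDE inhibitor Ii1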
Mot1-301 SUMO – blocks SUMOylation pathway, rescuing yeast Mot1-301 growth; S. cerevisiae Mot1-301 growth rescue, ATP luminescence, 38.5C; percent above DMSO median, 100 means doubled; growth rescue, % at 18.8 µM; actives 1% (n = 320,000); AID 2716;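 active means every valid replicate shows activation above 250% relative to neutral control wells; inactive means the rest, any valid replicate at or below 250%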;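 further: OY570 slx delta 5 strain wells were the positive control but not used for scaling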
HDAC3 inhib – human HDAC3 inhibition | O15379 | recombinant HDAC3, fluorogenic peptide/trypsin coupled, fluorescence | inhibition, % at 8.3 µM | actives 0.15% (n = 320,000) | AID 2718; in the data active means inhibition above about 26%, passing the limit was not always enough
Target sequence (O15379 whole entry, looked up): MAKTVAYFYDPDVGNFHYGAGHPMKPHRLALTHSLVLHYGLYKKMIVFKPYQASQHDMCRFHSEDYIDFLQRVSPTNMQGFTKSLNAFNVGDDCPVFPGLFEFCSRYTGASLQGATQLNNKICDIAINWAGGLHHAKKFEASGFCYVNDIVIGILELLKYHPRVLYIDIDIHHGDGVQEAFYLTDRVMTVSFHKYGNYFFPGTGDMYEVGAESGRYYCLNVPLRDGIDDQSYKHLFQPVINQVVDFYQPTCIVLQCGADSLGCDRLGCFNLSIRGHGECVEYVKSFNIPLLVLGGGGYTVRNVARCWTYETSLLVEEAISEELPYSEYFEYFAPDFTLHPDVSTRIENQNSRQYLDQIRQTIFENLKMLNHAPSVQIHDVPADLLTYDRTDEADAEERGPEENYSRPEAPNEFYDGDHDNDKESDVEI
LANA-H2B inh – blocks KSHV LANA binding to histone H2A/H2B. actives 0.6% (n = 320,000). inhibition, % (concentration not given with the values). cell-free LANA-H2A/H2B peptide, fluorescence polarization; in the data active means inhibition mostly above about 10%, no sharp cut-off; inactive means mostly below about 6.7%
Yeast Mot1 SUMO – inhibits SUMO pathway, affecting Mot1-301 yeast growth | shares compounds with Mot1-301 SUMO | S. cerevisiae Mot1-301 galactose growth, ATP luminescence, 24 h; -100 = growth of slx-deleted rescue strain | growth activity, percent, % at 42 µM | 2,300 tested, under 10 active;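 active means Signal drops as the depositor expects, and the fitted half-maximal dose is no more than ten times the top valid tested dose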;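 further: more negative values mean stronger growth rescue toward the control strain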
* = called active by the depositor; ? = inconclusive; nt = no result given; + = active, no number; [ ] = dose if it differs, or a comment. Shown are actives, neighbours in structure and some others; about 2.1% of the full set was active somewhere.

SMILES | IDE act | IDE inh | Mot1-301 SUMO | HDAC3 inhib | LANA-H2B inh | Yeast Mot1 SUMO
CN(C)c1ccc(CN(Cc2ccco2)C(=O)c2ccco2)cc1 | 2.7 | -6.4 | 365.8* | -1.7 | -1.7 | 0.4
CCn1cc(C(=O)O)c(=O)c2cc(F)c(N3CCN(C)CC3)cc21 | 2.6 | 8.1 | -9.3 | -8.1 | 2.5 | nt
CCCn1c(SC(C)C(=O)NCC2CCCO2)nc2sc3c(c2c1=O)CCC3 (stereo not given) | 4.0 | 0.3 | 171.6 | -8.9 | -24.6 | nt
COc1ccc(C(=O)Nc2nccs2)cc1OC | 2.5 | -3.3 | 21.8 | -3.2 | -1.7 | nt
COc1cc2c(cc1OC)C(c1ccccc1C)CC(=O)N2 (stereo not given) | 9.0 | 0.0 | 732.1* | -7.6 | -1.8 | -0.2
Cc1cccc(OCC(O)CN2C(C)(C)CC(O)CC2(C)C)c1 (stereo not given) | -2.7 | 6.9 | 571.0* | 0.6 | 2.2 | 0.3
O=C(O)c1ccc(S(=O)(=O)N2CCN(c3ccccn3)CC2)cc1 | 1.6 | 1.7 | 762.8* | -2.1 | 4.1 | -0.3
COc1ccc(N/C=C(\C#N)S(=O)(=O)c2ccc(OC)cc2)cc1 | -2.6 | 2.8 | 25.7 | 9.4 | 2.3 | nt
CCOC(=O)Cn1c(=O)oc2cc(S(=O)(=O)NC(C)(C)CC)ccc21 | -4.3 | -3.1 | 642.7* | 2.1 | 1.6 | 0.0
Cc1ccc(NC2c3ncccc3C(=O)N2C2CCCCC2)cc1C (stereo not given) | -7.7 | -2.4 | 394.7* | -0.8 | -1.7 | -0.7
O=C1CN(C(=O)COC(=O)Cc2ccccc2F)c2ccccc2N1 | 2.7 | -2.6 | 1.2 | ? | -5.1 | nt
CC(CNC(=O)CCc1nnc2ccc(N3CCC4(CC3)OCCO4)nn12)c1ccccc1 (stereo not given) | 4.0 | 1.9 | 64.1 | 0.5 | 3.9 | nt
COc1cc2c(cc1NC(=O)c1cccnc1)oc1ccccc12 | -3.6 | 2.4 | 554.6* | 4.8 | 2.5 | -1.2
CC1Sc2ccc(S(=O)(=O)CCC(=O)N3CCN(c4ccccc4)CC3)cc2NC1=O (stereo not given) | -1.2 | 2.2 | -7.5 | 0.7 | -14.0 | nt
Cc1ccc2nc(/C(C#N)=C\c3cc(O)ccc3[N+](=O)[O-])[nH]c2c1 | 6.0 | -0.5 | 503.3* | 7.7 | 3.5 | 0.5
CC[C@]12c3[nH]c4ccccc4c3CCN1C(=O)C(CC(=O)NCCC1=CCCCC1)C[C@@H]2C(=O)N1CCN(C(=O)C2CC2)CC1 (stereo not given in full) | 4.8 | -4.9 | -2.6 | -2.5 | 1.2 | nt
Cc1ccc(C(=O)O)cc1N=Cc1cc(Br)cc(Br)c1O | 4.5 | 1.1 | 858.1* | -4.5 | 16.4 | 0.0
Cc1cc(=O)[nH]c(N/N=C/c2cccc(Br)c2)n1 | -4.9 | 0.5 | 22.7 | -6.5 | 0.6 | nt
CN(C(=O)c1ccc(-c2nn(C)c(=O)c3ccccc23)cc1)C1CCCCC1 | -4.8 | 8.9 | 736.3* | 1.9 | 2.0 | -0.1
Nc1ccc(-c2nc3nc(N)nc(N)c3nc2-c2ccc(N)cc2)cc1 | -1.1 | 0.8 | -10.4 | 6.0 | 1.7 | nt
COc1ccc(NC(=O)[C@@H](NC(=O)c2ccccc2)C(C)C)cc1S(=O)(=O)N1CCCCC1 | -1.4 | -3.6 | -0.2 | 6.5 | -3.7 | nt
O=C(CN1C(=O)NC2(CCCCCCC2)C1=O)Nc1ccc(Br)cc1Br | -3.3 | -0.3 | 14.3 | 1.8 | 3.7 | nt
CC1(C)CC(=O)C(C(=O)c2ccccc2)C(=O)C1 | 2.4 | -1.6 | -14.6 | -7.8 | 5.3 | nt
COc1cc(/C=C(\C#N)c2nc3ccc(C)cc3[nH]2)c([N+](=O)[O-])cc1OC | -2.8 | 8.5 | 3.3 | 2.0 | -1.0 | nt
C=C(C)C(=O)Nc1cccnc1Oc1ccc(F)cc1F | 2.0 | -0.1 | + | -4.4 | -0.4 | 0.6
SMILES | IDE act | IDE inh | Mot1-301 SUMO | HDAC3 inhib | LANA-H2B inh | Yeast Mot1 SUMO
CCN(CC)CCCN1C(=O)C(=O)/C(=C(/O)c2ccccc2)C1c1cc(OC)ccc1OC (stereo not given) | -3.3 | -12.5 | 684.5* | 2.7 | 17.4* | -0.5
C[C@@H]1CN([C@@H](C)CO)C(=O)c2cccc(NC(=O)Nc3ccccc3)c2O[C@H]1CN(C)C(=O)Nc1cccc2ccccc12 | -2.4 | 3.3 | 4.7 | -0.4 | 7.0 | nt
COc1ccc(NC(=O)C2CCN(c3cc(C)nc(-c4ccccc4)n3)CC2)cc1 | -4.1 | 1.6 | + | 7.4 | 1.7 | -0.1
COc1ccc(C(=O)N2CCN(c3ccccc3OC)CC2)cc1 | 9.1 | 0.2 | 1.7 | 11.0 | -2.4 | nt
CCn1cc(CCCC(=O)NCc2ccccc2OC)c2ccccc21 | 0.3 | nt | 888.5* | 1.4 | -1.2 | -0.3
CC(=O)c1ccc(Nc2cc(C)nc3c(C)cccc23)cc1 | -1.0 | 1.7 | 22.4 | -1.2 | 2.1 | nt
Cc1cc(-c2ccccc2)n(-c2ccc(C(=O)NC(C)C)cc2)n1 | -0.6 | 2.1 | 644.8* | 4.2 | -2.0 | 0.1
COc1cc2c(cc1OC)C(c1ccc(SC)cc1)CC(=O)N2 (stereo not given) | 1.0 | 0.1 | 665.7* | -4.6 | -1.3 | -0.8
O=C(O)c1cn(Cc2ccccn2)c(=O)c2ccccc12 | 1.2 | 0.7 | + | 3.1 | -18.2 | 0.0
COc1ccc(N(CC(=O)NCc2ccco2)C(=O)CNS(=O)(=O)c2ccc(Cl)cc2)cc1 | -8.0 | 0.1 | 10.8 | 9.3 | 0.7 | nt
O=C(O)CCC(=O)Nc1cccc(C(=O)Nc2cccc(Cl)c2)c1 | 2.5 | -3.5 | -2.4 | 2.3 | -1.3 | nt
COc1cc(C)ccc1OCCCOc1ccccc1Br | 2.4 | 1.4 | + | 0.3 | 0.0 | 0.3
Cc1ccc(C(C(=O)NC2CCCCC2)N(CC2CCCO2)C(=O)CNC(=O)c2cccs2)cc1 (stereo not given) | 1.5 | -1.5 | -13.6 | 6.5 | -0.6 | nt
Nc1nc(CSc2nnnn2-c2ccc(Cl)cc2)nc(N2CCOCC2)n1 | 2.8 | 6.4 | 376.0* | 9.6 | -0.8 | -0.3
CC(C)Cc1ccc(CN2CCCC(NC(=O)c3ccoc3)C2)cc1 (stereo not given) | -4.7 | 9.3 | -8.7 | nt | 2.5 | nt
COc1ccccc1NC(=O)c1nn(C)cc1Br | 2.7 | 2.1 | 668.6* | -10.2 | 0.7 | -0.7
N#Cc1c2ccc([N+](=O)[O-])cc2[n+]([O-])n1-c1ccccc1 | 1.8 | -0.6 | 384.4* | -0.6 | 4.3 | -0.9
CC(C)(C)OC(=O)NCc1ccc(NC(=O)c2nc[nH]c2C(=O)N[C@@H](Cc2ccccc2)C(=O)OC(C)(C)C)cc1 | 7.3 | 2.8 | -4.4 | 9.8 | -2.0 | nt
CCCCCCCN1C(Nc2ccccc2)=NC[C@@H]1CC(C)C | 8.0 | 1.9 | 610.7* | -5.1 | 7.9 | -1.0[21 µM]
COC(=O)c1ccc(CN2CCN(C3CCCCC3)C(CCO)C2)cc1 (stereo not given) | -0.1 | 0.5 | 403.2* | -3.1 | -4.6 | -0.5
CCN(C(=O)Cn1nc(C)n2c(cc3cc(C)ccc32)c1=O)c1ccccc1 | 2.2 | -0.6 | 10.8 | -7.2 | -1.1 | nt
